# Data from PubChem BioAssay (NCATS).
# Values joined by “and” are separate entries in the source; they are usually repeats but may differ in a detail not shown here. Equal entries are not always repeated. Records with an inconclusive call do not appear. Active and inactive are the calls of the source. Calls follow the shape of the dose curve; as a rule, active = well fitted inhibition curve with a large enough effect; inconclusive = small, poorly fitted or top-dose-only effect; inactive = flat fitted curve, though single readings scatter.
# System: CRL-7250
# Test: Cytotoxic Profiling of Annotated Libraries Using Quantitative High-Throughput Screening (AID 1296008); also: nearly all actives have a fitted effect of over 60% in size
# Conditions: Five cell lines viability, CellTiter-Glo ATP luminescence, 48-72 h; max response: hits give low values
# Summary of the method: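 Cells exposed to compounds for 48 or 72 hr at 37 degrees Celsius. Viability read as ATP-coupled luminescence with CellTiter-Glo after 10 min at room temperature.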
# % is scaled to controls: 0 for no effect and ±100 for the full control effect; potency is read from the fitted curve at half-maximal effect.
SMILES,max response,outcome,Potency
CC(C)OP(=O)(CP(=O)(OC(C)C)OC(C)C)OC(C)C,-7.87% (inactive),–,–
Cc1nc([N+](=O)[O-])cn1-c1ccc([N+](=O)[O-])cc1,1.02% (inactive),–,–
CCN(CC)CCOc1ccc(/C(=C(\Cl)c2ccccc2)c2ccccc2)cc1,-10.3% (inactive) and -19.3% (inactive),–,–
CC(=O)N1CCN(c2ccc(O)cc2)CC1,-1.56% (inactive),–,–
C[C@@H](C1=C(CCN(C)C)Cc2ccccc21)c1ccccn1,–,inactive,–
COc1cc(S(N)(=O)=O)cc(C(=O)O)c1OC,3.62% (inactive),–,–
CC(C)(C)c1cc(C=O)cc(C(C)(C)C)c1O,4.77% (inactive),–,–
CO/N=C(/C(=O)N[C@@H]1C(=O)N2C(C(=O)OCOC(=O)C(C)(C)C)=C(C)CS[C@H]12)c1csc(N)n1,–,inactive,–
O=C(Oc1ccccc1)c1ccccc1O,–,inactive,–
CCCCOCCOC(=O)c1cccnc1,–,inactive,–
CNC(=O)c1cnn(-c2nc(N)c3ncn([C@@H]4O[C@H](CO)[C@@H](O)[C@H]4O)c3n2)c1,-10.9% (inactive),–,–
O=C(CCCl)NCCc1ccccc1,–,inactive,–
CCOC(=O)O[C@]1(C(=O)OCCl)CC[C@H]2[C@@H]3CCC4=CC(=O)C=C[C@]4(C)[C@H]3[C@@H](O)C[C@@]21C,–,inactive,–
O=C(O)[C@@H](O)[C@H](O)[C@H](O)[C@@H](O)C(=O)O,-8.84% (inactive),–,–
C1N2CN3CN1CN(C2)C3,–,inactive,–
CCOC(=O)CN1CCCC1=O,1.6% (inactive),–,–
OCCCc1ccccc1,-10.6% (inactive),–,–
Nc1ccc([N+](=O)[O-])c(C(F)(F)F)c1,1.39% (inactive),–,–
CN1[C@@H]2CC[C@H]1CC(NC(=O)n1c(=O)[nH]c3ccccc31)C2 (some centres not stated),-3.19% (inactive),–,–

SMILES,max response,outcome,Potency
COc1ccccc1N1CCN(CCN2C(=O)CC3(CCCC3)CC2=O)CC1,-8.79% (inactive),–,–
CCCCNc1ccc(C(=O)OCCN(CC)CC)cc1,-6.06% (inactive),–,–
COc1ccc([C@@H]2Sc3ccccc3NC(=O)[C@@H]2O)cc1,-22.1% (inactive),–,–
CC1CC(=O)NN=C1c1ccc(NCC(C)(C)NCC(O)COc2cc(Cl)ccc2C#N)cc1 (configuration not stated),-11.5% (inactive),–,–
CN1C(=O)c2ccccc2C1=O,3.83% (inactive),–,–
CCN(CC)CC(=O)Oc1ccc(NC(C)=O)cc1,-7.74% (inactive),–,–
Cc1c(N)cccc1C(F)(F)F,–,inactive,–
CCN1CCCC1CN (configuration not stated),3.84% (inactive),–,–
Cc1cc(=O)oc2cc(O[C@@H]3SC[C@@H](O)[C@H](O)[C@H]3O)ccc12,-1.48% (inactive),–,–
O=C1NC(c2ccccc2)(c2ccccc2)C(=O)N1COP(=O)(O)O,–,inactive,–
Cc1ccc(O)cc1,-3.08% (inactive),–,–
CCCCCCCCCCCCCCCCCCNC(=O)OC1CCN(C(=O)OC[C@H](COC(=O)N(Cc2cccc[n+]2CC)C(=O)c2ccccc2OC)OC)CC1,–,–,8.41 µM (active)
CCCC(=O)Nc1ccc(O)c(C(C)=O)c1,-0.565% (inactive),–,–
c1ccc2c(c1)CCc1ccccc1N2,–,inactive,–
O=[N+]([O-])c1cncn1CCN1CCOCC1,–,inactive,–
Fc1ccc(C(c2ccc(F)cc2)N2CCNCC2)cc1,–,inactive,–
CCCC(=O)O[C@]1(C(=O)CCl)[C@@H](C)C[C@H]2[C@@H]3CCC4=CC(=O)C=C[C@]4(C)[C@@]3(F)C(=O)C[C@@]21C,-8.55% (inactive),–,–
C[N+](C)(CCOc1ccccc1)Cc1cccs1,-3.68% (inactive),–,–
